# Data as given in PubChem BioAssay (NCATS).
# Unmarked numbers belong to inactive results. The call rests on the fitted dose curve; in most records, active means well fitted curve in the direction sought with a large enough effect; inconclusive means small, poorly fitted or top-dose-only effect, or another doubt; inactive means no such curve, though single readings can be large or run the other way.
# Molecular target: Galactokinase (Homo sapiens) (UniProt P51570)
# Assay: qHTS Validation Assay for Inhibitors of Human Galactokinase (GALK) (AID 493189); further: 0% is about no effect
# Conditions: purified human GALK enzyme activity, qHTS 7-point titration; series mostly up to 57.5 µM; activity change, negative = inhibition: at the top concentration
# How it was run: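 Compounds were pin-transferred into ATP buffer, then GALK-galactose mix was added (final 5 nM enzyme, 100 uM galactose, 35 uM ATP). After 1 h at room temperature, remaining ATP was measured luminescently.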
# Sequence of Galactokinase (Homo sapiens) (P51570 whole entry, looked up): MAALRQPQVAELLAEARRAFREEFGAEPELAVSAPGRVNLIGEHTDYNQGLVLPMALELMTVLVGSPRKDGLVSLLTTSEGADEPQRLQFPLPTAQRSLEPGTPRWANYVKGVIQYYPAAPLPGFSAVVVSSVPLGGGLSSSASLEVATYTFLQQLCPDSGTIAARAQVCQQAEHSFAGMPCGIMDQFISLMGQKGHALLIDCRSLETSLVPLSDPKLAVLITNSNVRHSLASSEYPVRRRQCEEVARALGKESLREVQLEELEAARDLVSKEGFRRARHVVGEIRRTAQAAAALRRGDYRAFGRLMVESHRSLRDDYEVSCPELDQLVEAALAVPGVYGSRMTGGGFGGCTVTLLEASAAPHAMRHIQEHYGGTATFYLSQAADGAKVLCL
row,Compound,"activity change, negative = inhibition"
1,Oc1ccc2c3c1O[C@H]1c4oc5ccccc5c4C[C@@]4(O)C(C2)N(CC2CC2)CCC314 (stereo not given in full),-3.29%
2,C=CCN1CCC23c4c5ccc(O)c4O[C@H]2C(=O)CC[C@@]3(O)C1C5 (stereo not given in full),-2.18%
3,C#CCN[C@H](C)Cc1ccccc1,-0.172%
4,Cc1sc2ccccc2c1CC1=NCCN1,0.716%
5,Ic1ccccc1CNC1C2CCN(CC2)C1C(c1ccccc1)c1ccccc1 (stereo not given),-14.9%
6,COC(=O)N1CCN(C(=O)Cc2ccc(Cl)c(Cl)c2)C(CN2CCCC2)C1 (stereo not given),4.33%
7,N[C@@H](CCl)C(=O)O,-4.77%
8,CC(=O)NBr,-2.97%
9,Oc1ccc2c3c1O[C@H]1c4[nH]c5ccccc5c4C[C@@]4(O)C(C2)N(CC2CC2)CCC314 (stereo not given in full),-0.76%
10,CCS(=O)(=O)Nc1cccc(C(=C2CCCCC2)c2cnc[nH]2)c1,-1.5%
11,OCc1cnc[nH]1,-0.493%
12,NC(Cc1cc(O)c(O)cc1O)C(=O)O (stereo not given),-23.8%
13,CN1CCc2cccc(Cl)c2CC1,3.23%
14,NCCCP(=O)(O)O,-14.1%
15,C[N+](C)(C)CC#CCOC(=O)Nc1cccc(Cl)c1,-1.46%
16,C[C@H](Cc1ccc2c(c1)OC(C(=O)O)(C(=O)O)O2)NC[C@H](O)c1cccc(Cl)c1,-0.307%
17,NNC(=O)c1ccc(O)cc1,-1.77%
18,N[C@@]1(C(=O)O)CC[C@@H](C(=O)O)C1,-0.162%
19,CC1(C(=O)O)C2CCC(O2)C1(C)C(=O)O (stereo not given),-2.36%
20,NC(=O)COc1c(F)cc(SCCNS(=O)(=O)c2ccccc2)cc1F,2.78%

row,Compound,"activity change, negative = inhibition"
1,C[Se]C[C@H](N)C(=O)O,-0.624%
2,CCCN(CCC)CCc1ccc(O)c(O)c1,-5.3%
3,COc1ccc2[nH]cc(CCN)c2c1,4.31%
4,C[C@H](N)CN1CCc2ccc(Br)cc21,-3.12%
5,NC(N)=NOCC[C@H](N)C(=O)O,-2.04%
6,CCCN(CCC)[C@@H]1CCc2cccc(O)c2C1,2.49%
7,CC(Cc1ccc(OCC(=O)O)cc1)NCC(O)c1cccc(Cl)c1 (stereo not given),1.76%
8,NNC(N)=O,-3.2%
9,Nc1ccc(CCN2CCN(c3cccc(C(F)(F)F)c3)CC2)cc1,2.91%
10,NC(=O)c1ccc(OCC(O)CN2CC=C(c3ccc(F)cc3)CC2)cc1 (stereo not given),3.61%
11,CCCCCCCCCCCCCC(=O)O[C@@H]1[C@@H](C)[C@@]2(O)[C@@H](C=C(CO)C[C@@]3(O)C(=O)C(C)=C[C@@H]23)C2C(C)(C)[C@@]21OC(C)=O (stereo not given in full),1.09%
12,NCC(CP(=O)(O)O)c1ccc(Cl)cc1 (stereo not given),0.886%
13,NCC(O)c1cc(O)c(O)cc1F (stereo not given),2.04%
14,C/C(O)=C(\C#N)C(=O)Nc1cc(Br)ccc1Br,0.637%
15,CC12NC(Cc3ccccc31)c1ccccc12 (stereo not given),2.58%
16,C=CCN1CC[C@]23c4c5ccc(O)c4O[C@H]2/C(=N/NC(=O)c2ccccc2)CC[C@@]3(O)[C@H]1C5,-2.34%
17,COc1ccc2[nH]c3c(c2c1)CCNC3,-2.89%
18,CCOC(=O)c1ncn2c1[C@@H]1CCCN1C(=O)c1cc(OC)ccc1-2,4.13%
19,C[N+]1(C)CCN(c2ccccc2)CC1,-3.46%
20,CN(C(=O)Cc1ccc(Cl)c(Cl)c1)C(CN1CCCC1)c1cccc(OCC(=O)O)c1 (stereo not given),1.8%
